Rows were chosen to be rich in hits. Some 7.3% of all compounds tested hit in one or more screens of this group.
NPC1 prom act = activators of NPC1 promoter | Huh7 NPC1 promoter luciferase reporter, 24 h | Potency, µM (top dose mostly 9.22 µM), for the others: top-dose activation, hits mostly activators | 320,000 compounds, 2.4% hits; also: % of control where 0% means no effect; nearly all actives have a fitted effect of over 60% in size
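Readout is luciferase luminescence, reflecting NPC1 promoter activation in stably transfected Huh7 cells after 24 h compound exposure at 37 °C in reduced-serum medium with 10% FBS.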
FLuc counter = firefly luciferase modulation, counter-screen for miR-21 project | P08659 | purified FLuc, Km substrates, luminescence inhibition | Potency, µM (doses to about 57.5 µM), inactives show top-dose activity change, negative = inhibition, most hits filed as inhibitors | 360,000 compounds, 6.9% hits | AID 588342;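 also: plate controls were vehicle for no effect and reference inhibitor for full effect; nearly all actives have a fitted effect of over 55% in size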
Target sequence (P08659 whole entry, looked up): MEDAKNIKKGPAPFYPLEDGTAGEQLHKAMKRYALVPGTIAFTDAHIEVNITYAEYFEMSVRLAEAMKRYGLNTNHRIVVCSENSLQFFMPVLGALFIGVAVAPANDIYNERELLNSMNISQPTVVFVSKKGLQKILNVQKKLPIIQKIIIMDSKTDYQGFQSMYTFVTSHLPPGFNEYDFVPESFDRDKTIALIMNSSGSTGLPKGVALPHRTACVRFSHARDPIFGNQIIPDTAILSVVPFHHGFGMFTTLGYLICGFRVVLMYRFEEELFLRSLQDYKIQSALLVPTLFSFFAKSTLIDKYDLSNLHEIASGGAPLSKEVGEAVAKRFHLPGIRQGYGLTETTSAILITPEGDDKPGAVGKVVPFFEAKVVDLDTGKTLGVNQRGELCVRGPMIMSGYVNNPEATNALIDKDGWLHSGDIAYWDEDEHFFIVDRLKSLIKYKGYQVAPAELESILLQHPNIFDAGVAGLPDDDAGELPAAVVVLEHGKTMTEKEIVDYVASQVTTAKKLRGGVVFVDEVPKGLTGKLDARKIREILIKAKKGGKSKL
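Purified P. pyralis luciferase, 10 nM final, with Km-level 10 uM D-luciferin and 10 uM ATP in 50 mM Tris acetate pH 7.5, 10 mM Mg acetate, 0.01% Tween-20, 0.05% BSA; 6-point qHTS titration about 60 µM downward; luminescence read.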
KinaseGlo FLuc = blocks Kinase-Glo luciferase, a counter-screen artifact; Kinase-Glo luciferase, ATP luminescence, 8 min; Potency, µM (highest dose often 38.3 µM), without a hit: at the top dose activity change, negative = inhibition, most hits filed as inhibitors; AID 1379; 200,000 compounds, 0.28% hits; also: % is scaled to controls: 0 for no effect and ±100 for the full control effect; nearly all actives have a fitted effect of over 60% in size
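Light output from Kinase-Glo luciferase with luciferin and 10 uM ATP in 50 mM imidazole pH 7.2, KCl, MgCl2, Tween 20, BSA; compound pin-delivered, 8-min ambient incubation, then luminescence read.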
SMN2 splice enh = enhancers of SMN2 splice variant expression; 210,000 compounds, 2.8% hits; Potency, µM (series often up to 46.1 µM), inactives show at the highest dose activity change, positive = activation, hits mostly activators; HEK293 SMN2-luciferase splicing reporter, luminescence, 30-36 h; also: % of control where 0% means no effect; nearly all actives have a fitted effect of over 55% in size
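qHTS luciferase splicing reporter: luminescence rises when SMN2 exon 7 is included in transfected HEK293 cells. Compound exposure lasted 30-36 h at 37C, with 4.5 mM final sodium butyrate as control, followed by a ONE-Glo read.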
Rab9 promoter act = activates the Rab9 promoter; Huh7 Rab9 promoter-luciferase reporter, luminescence, 24 h; Potency, µM (doses to about 9.22 µM), inactives show top-dose activation, negative = inhibition, actives largely listed as activators; 320,000 compounds, 2.8% hits; also: % of control where 0% means no effect; nearly all actives have a fitted effect of over 60% in size
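Rab9 promoter-driven luciferase in stably transfected Huh7 cells; 1500 cells/well rested 2 h, exposed to compound in DMSO for 24 h at 37 °C, 5% CO2. Luminescence read 10 min after adding luciferase reagent at ambient temperature.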
* hit, by the source's call; ? = inconclusive; nt = not tested or not shown; [ ] = remark or other dose. Calls follow the shape of the dose curve; as a rule, active = well fitted curve in the direction sought with a large enough effect; inconclusive = small, poorly fitted or top-dose-only effect, or another doubt; inactive = no such curve, though single readings can be large; an effect the other way counts as inactive or inconclusive. Potency is read from the fitted curve at half-maximal effect.

SMILES	NPC1 prom act	FLuc counter	KinaseGlo FLuc	SMN2 splice enh	Rab9 promoter act
CN(C)CCCNc1cc(C(C)(C)C)nc2c(-c3ccccc3)cnn12	3.5µM*	8.5µM*	nt	nt	4µM*
COc1ccc(Cl)cc1NC(=O)COC(=O)CC(C)(C)CC1=NS(=O)(=O)c2ccccc2N1	nt	-19%	nt	nt	nt
COc1ccc(-c2csc(-c3cc4ccccc4oc3=N)n2)cc1	1%	5.4µM*	2%	5%	0%
COc1ccc(OC)c(/C=N/N(C)c2ccccc2)c1	?	11µM*	0%	?	3.5µM*
Cc1cc(/C=C2\SC(=S)NC2=O)c(C)n1-c1ccccc1	1µM*	0.54µM*	nt	nt	0.63µM*
Cc1ccc(/C=C/C(=O)Nc2ccc([N+](=O)[O-])cc2)o1	23%	-27%	nt	nt	?
CC(C)(C)c1ccc(OC(=O)c2ccccc2)cc1	-13%	2.4µM*	nt	nt	-3%
C/C(=N\O)c1ccc2[nH]ccc2c1	-4%	?	-2%	22%	?
CCOc1ccc(NC(=O)Nc2cccc(C(=O)O)c2)cc1	?	0.027µM*	?	2µM*	0.089µM*
O=C(Nc1ccccc1N1CCOCC1)c1ccc2ccccc2n1	26%	7.6µM*	-12%	7%	28%
CC(C)CN(CCNC(=O)c1cc(-c2ccc(Cl)s2)nc2ccccc12)CC(C)C	nt	6%	nt	7%	nt
COc1ccc(NC(=O)C2CCN(S(=O)(=O)c3cn(C)cn3)CC2)cc1Cl	nt	0%	nt	nt	nt
COc1cc(OC)cc(-c2nc3cc(C)ccc3o2)c1	8%	11µM*	?	7.1µM*	27%
O=C(Nc1ccccn1)c1ccc2c(c1)OCCO2	1.1µM*	6.7µM*	?	2.5µM*	0.63µM*
CC(C)(C)NC(=O)COC(=O)c1ccccc1OCC(=O)Nc1ccc(Br)cc1	?	1.1µM*	nt	nt	?
CC1CCCC(C)N1/N=C/c1cc(Br)cc(Br)c1O (stereo unspecified)	3%	-16%	nt	nt	1%
CCOC(=O)CSc1nnc(-c2c[nH]c3ccccc23)o1	0%	19µM*	nt	nt	0%
CN1CCS/C1=C/C=C1\SC(=S)N(CC(=O)O)C1=O	0%	15µM*	-10%	nt	-2%
Cc1ccc(SCC(=O)c2cc(C)c(O)c(C)c2)cc1	13%	?	nt	nt	15%
CC1(C)CC(/C=C/c2ccccc2)=Nc2ccccc2N1	?	4.3µM*	nt	nt	?
COc1cccc(/C=N/NC(=O)CNC(=O)c2ccc3c(c2)OCCO3)c1O	-3%	-16%	-2%	-15%	-6%
CCOC(=O)c1ccc(NC(=O)Cn2nnc(-c3ccc(C(F)(F)F)cc3)n2)cc1	nt	-3%	nt	2%	nt
Cc1ccc(C(=O)O/N=C(\N)c2cccnc2)cc1[N+](=O)[O-]	10%	12µM*	-4%	?	2%
Cc1ccccc1C(=O)O/N=C(\N)c1ccc([N+](=O)[O-])cc1	?	19µM*	nt	nt	?
O=C(c1ccc([N+](=O)[O-])o1)N1CCOCC1	-2%	4%	4%	-7%	0%
SMILES	NPC1 prom act	FLuc counter	KinaseGlo FLuc	SMN2 splice enh	Rab9 promoter act
CC12CCC(C(=O)N(CSC(=S)N/N=C\c3ccccc3O)C1=O)C2(C)C (stereo unspecified)	-10%	?	-2%	-40%	-7%
c1ccc(CSc2ccc(-c3ccc4c(c3)OCO4)nn2)cc1	3.5µM*	2.7µM*	-1%	18µM*	3.2µM*
O=C(CN1C(=O)COc2ccc(S(=O)(=O)NC3CCCC3)cc21)Nc1ccc(Cl)cc1F	nt	-10%	nt	nt	nt
Cc1ccc(-c2nnc(N(C)C(=O)c3cccnc3)s2)cn1	1%	-2%	-1%	13%	-5%
Cc1oc2ccc(OCC(N)=O)cc2c1C(=O)OC(C)C	-4%	3%	-3%	-27%	2%
Cc1ccc(/C=C2\SC(=S)N(/N=C/c3cc([N+](=O)[O-])ccc3O)C2=O)o1	-1%	24µM*	nt	nt	-6%
Cc1nn(-c2ccccc2)c2c1N(CC(=O)N1CCN(c3ccccc3F)CC1)C(=O)CS2	nt	-15%	nt	nt	nt
Cc1ccc(Nc2c(-c3ccc(N4CCOCC4)cc3)nc3cnccn23)cc1	17%	5.4µM*	nt	nt	16%
CCOc1ccc(C2C(C(=O)Nc3ccccc3C)=C(C)Nc3nnnn32)cc1 (stereo unspecified)	nt	0%	nt	-4%	nt
Cc1cc(Nc2sc(C(=O)c3ccc(F)cc3)c(N)c2C(=O)Nc2ccc(F)cc2)ccc1Cl	nt	-1%	nt	nt	nt
CCn1cc(Cl)c(C(=O)Nc2ccc(OC)c(OC)c2)n1	26%	15µM*	-5%	-42%	?
CN(N=Nc1cccc([N+](=O)[O-])c1)c1ccccc1	?	9.5µM*	nt	nt	?
COc1ccccc1C(=O)NC1(C(F)(F)F)C(=O)Nc2c1c(=O)[nH]c(=O)n2-c1ccccc1 (stereo unspecified)	nt	-16%	nt	-7%	nt
CCOC(=O)N/N=C\c1ccc([N+](=O)[O-])s1	3%	-9%	2%	-33%	19%
COc1cc(OC)c(NC(=O)CCCn2nc(C)c3c(C)n(-c4ccccc4)nc3c2=O)cc1Cl	nt	0%	nt	nt	nt
O=C(CN1CCN(CC(=O)Nc2ccccc2F)CC1)Nc1ccc(Cl)c(C(F)(F)F)c1	nt	-3%	nt	nt	nt
CCOC(=O)c1cnn2c(C)cc(-c3ccccc3)nc12	?	19µM*	0%	32µM*	3.5µM*
Cc1ccc(Cn2cc(CCC(=O)NC3CCC(C)CC3)c3ccccc32)cc1 (stereo unspecified)	nt	-2%	nt	nt	nt
N/C(=N\OC(=O)c1cc([N+](=O)[O-])ccc1Cl)c1cccnc1	-3%	-8%	nt	nt	0%
N/C(CS(=O)(=O)c1ccccc1)=N\OC(=O)c1ccc(F)cc1	-1%	6%	nt	nt	6%
CC(C)(C)c1ccc(C(=O)c2c[nH]c(C(=O)O)c2)cc1	?	2.1µM*	2%	13µM*	?
COc1ncccc1-c1nnn(-c2ccccc2)n1	1.8µM*	3.4µM*	nt	nt	0.71µM*
O=C1C(=O)c2ccc(-c3ccccc3)cc2-c2ccccc21	-42%	3%	1%	-99%	-38%

Screening data from PubChem BioAssay.
